BRCT inh green = inhibitors of human BRCA1 BRCT-phosphoprotein interaction (green fluorophore) | BRCA1 BRCT-phosphopeptide binding, green fluorescence polarization | Potency, µM (top dose mostly 76.9 µM), for the others: at the top dose activity change, negative = inhibition, most hits filed as inhibitors | 0.05% of 75,000 active | P38398;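 note: potency is the fitted concentration of half-maximal effect; plate controls were peptide without protein for full effect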
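Fluorescence polarization: His-tagged BRCT (~35 kDa BRCA1 C-terminus, 250 nM) bound to 100 nM fluorescein-labeled phosphorylated 10-aa BACH1 peptide, pH 7.3 phosphate buffer with DTT and Tween 20. Compounds incubated 12 min at room temperature; inhibition read as lowered polarization.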
YjeE inh = displaces an ADP probe from E. coli YjeE (TsaE); purified YjeE enzyme, qHTS inhibition assay; Potency, µM; 0.05% of 71,000 active; AID 605
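Purified YjeE (10 uM) with BODIPY Texas Red-labeled ADP probe (2 uM); compounds pin-transferred, 15 min at room temperature. Binding inhibition read as decreased fluorescence polarization; ADP titration as control.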
Tau fil binding = binds recombinant human tau filaments; P10636; 2% of 71,000 active; recombinant tau filaments, thioflavin S fluorescence, 15 h; filaments grown with octadecylsulfate alongside compound; Potency, µM (top dose mostly 57.1 µM), without a hit: at the top dose activity change, negative = inhibition;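 note: potency is the fitted concentration of half-maximal effect; % is set by controls: 0 for no effect and ±100 for the full control effect; actives lower thioflavin S fluorescence by blocking filaments or displacing dye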
Target sequence (P10636 whole entry, looked up): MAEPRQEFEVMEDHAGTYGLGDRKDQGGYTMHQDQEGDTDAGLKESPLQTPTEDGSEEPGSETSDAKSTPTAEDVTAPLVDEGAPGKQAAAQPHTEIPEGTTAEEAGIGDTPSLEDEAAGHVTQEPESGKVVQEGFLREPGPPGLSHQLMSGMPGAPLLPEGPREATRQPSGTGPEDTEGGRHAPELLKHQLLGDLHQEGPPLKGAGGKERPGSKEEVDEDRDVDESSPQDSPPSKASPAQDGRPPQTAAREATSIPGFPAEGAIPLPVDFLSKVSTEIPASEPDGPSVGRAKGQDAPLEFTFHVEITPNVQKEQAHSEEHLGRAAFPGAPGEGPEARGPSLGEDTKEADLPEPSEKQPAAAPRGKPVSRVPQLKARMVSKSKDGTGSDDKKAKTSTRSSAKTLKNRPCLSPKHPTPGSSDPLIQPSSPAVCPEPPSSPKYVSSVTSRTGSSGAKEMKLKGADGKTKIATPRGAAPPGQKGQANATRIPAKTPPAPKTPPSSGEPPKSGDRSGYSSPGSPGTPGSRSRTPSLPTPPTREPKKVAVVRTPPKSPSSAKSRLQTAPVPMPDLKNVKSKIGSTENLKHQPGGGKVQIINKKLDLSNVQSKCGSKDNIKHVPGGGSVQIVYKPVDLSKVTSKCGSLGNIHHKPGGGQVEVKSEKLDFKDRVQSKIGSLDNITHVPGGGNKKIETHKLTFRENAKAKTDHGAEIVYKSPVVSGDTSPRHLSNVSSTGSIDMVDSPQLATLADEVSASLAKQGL
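Assay mix: 1 uM His-tagged tau, 30 uM sodium octadecylsulfate, thioflavine S dye in HEPES/NaCl/DTT buffer. Compound is added prior to the inducer. Fluorescence after 15 h at 37 C.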
ALOX15 inhib = blocks human 15-lipoxygenase activity; P16050; purified 15hLO-1, xylenol orange hydroperoxide absorbance; Potency, µM (titrated, usually from 57.1 µM), for the others: at the top dose activity change, negative = inhibition, hits mostly inhibitors; 1.4% of 74,000 active; AID 887; note: potency is the fitted concentration of half-maximal effect; % is set by controls: 0 for no effect and ±100 for the full control effect; nearly all actives have a fitted effect of over 55% in size
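Purified human 15hLO-1 (40 nM final) in 25 mM Hepes pH 7.5, 0.01% Triton X-100 was preincubated with compound 15 min at room temperature, then reacted 6 min with 50 uM arachidonic acid; hydroperoxide detected by Fe-XO, 573/405 nm absorbance ratio.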
BRCT PPI red = disrupts BRCA1 BRCT binding to phosphoprotein, red fluorophore readout; P38398; BRCT-phosphopeptide binding, red fluorescence polarization; Potency, µM (highest dose often 76.9 µM), inactives show at the highest dose activity change, negative = inhibition, actives largely listed as inhibitors; 0.03% of 75,000 active; note: % is set by controls: 0 for no effect and ±100 for the full control effect
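Fluorescence polarization: 100 nM His-tagged BRCA1 BRCT with 100 nM TAMRA-labelled phospho-BACH1 decapeptide, phosphate buffer pH 7.3 with 150 mM NaCl, DTT, 0.01% Tween 20; 12 min RT. Binding inhibition seen as FP decrease.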
DNA Pol III inh = blocks replication by bacterial DNA polymerase III holoenzyme; AID 603; reconstituted DNA polymerase III holoenzyme replication, biochemical; 0.25% of 71,000 active; Potency, µM (top dose mostly 57.1 µM), for inactives: at the top dose activity change, negative = inhibition; note: potency is the fitted concentration of half-maximal effect; % is set by controls: 0 for no effect and ±100 for the full control effect
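Reconstituted *E. coli* holoenzyme (0.35 nM Pol III, 1 nM beta, 154 nM SSB, 2 nM primase) was preincubated with compound for 15 min at RT. Synthesis on 1.4 nM ssM13Gori ran 35 min, then was stopped with PicoGreen/EDTA and read as dsDNA fluorescence.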
The depositor's hits bear a star; ! = not active in a repeat; [ ] = dose if it differs, or a comment. In the library only some 3.3% were active in any assay of this set; here they are far more common. Calls come from the whole dose curve; as a rule, active = well fitted curve in the direction sought with a large enough effect; inconclusive = small, poorly fitted or top-dose-only effect, or another doubt; inactive = no such curve, though single readings can be large; an effect the other way counts as inactive or inconclusive.

`CO[C@H]1COC(=O)C/C=C\[C@H](C)[C@H](OC)COC(=O)[C@@H](C)NC(=O)C/C=C\[C@@H]1C` gave BRCT inh green 1%[15.4 µM], ALOX15 inhib 4%[11.4 µM] and BRCT PPI red -1%[15.4 µM].
`O=c1n(-c2ccccc2)c(=O)n2n1CC[C@H]1/C(=N\OC[C@@H](O)COCc3ccco3)[C@H]3O[C@@H]3[C@@H](O)[C@@H]12` gave BRCT inh green 0%[15.4 µM], ALOX15 inhib 3%[11.4 µM] and BRCT PPI red 1%[15.4 µM].
Screening COc1ccc(-n2c(=O)c(-c3cc(F)cc(F)c3)nc3cnc(N4CCNCC4)nc32)cc1 returned BRCT inh green -1%, YjeE inh inactive, Tau fil binding 3.2µM*, ALOX15 inhib 3%, BRCT PPI red -1% and DNA Pol III inh 3%.
Screening COc1ccc(Nc2nc(OC)nc(N3CCN(c4ccc(OC)cc4)CC3)n2)cc1 returned BRCT inh green -4%, YjeE inh inactive, Tau fil binding 70%, ALOX15 inhib 0%, BRCT PPI red -1% and DNA Pol III inh 0%.
CCNc1ncc2nc(C)c(=O)n(Cc3cccs3)c2n1 was read as BRCT inh green 1%, YjeE inh inactive, Tau fil binding 3%, ALOX15 inhib 2%, BRCT PPI red 1% and DNA Pol III inh -10%.
`COc1ccc(CNc2ccnc(-c3cccc(C#N)c3)n2)c(OC)c1` gave BRCT inh green -3%, YjeE inh inactive, Tau fil binding 16%, ALOX15 inhib -4%, BRCT PPI red -1% and DNA Pol III inh 0%.
Screening COc1ccc(Nc2ccc3c(c2)=NC2(CCCCC2)[N+]=3[O-])cc1 returned BRCT inh green 2%, YjeE inh inactive, Tau fil binding 16µM*, ALOX15 inhib inconclusive, BRCT PPI red 1% and DNA Pol III inh -9%.
`O=C(Cn1c(-c2ccccc2)noc1=O)Nc1ccc(N2CCCCCC2)cc1` gave BRCT inh green 0%, YjeE inh inactive, Tau fil binding 13µM*, ALOX15 inhib inconclusive, BRCT PPI red -2% and DNA Pol III inh -1%.
For N#Cc1c(/N=C/c2ccco2)oc(-c2ccccc2)c1-c1ccccc1 the results were BRCT inh green -1%, YjeE inh inactive, Tau fil binding -9%, ALOX15 inhib -16%, BRCT PPI red 0% and DNA Pol III inh 1%.
C=CCn1c(=O)/c(=C/c2ccc(Cl)cc2)s/c1=C(/C#N)c1nnc2n1CCCCC2 was read as BRCT inh green 2%, YjeE inh inactive, Tau fil binding 16µM*, ALOX15 inhib -22%, BRCT PPI red 0% and DNA Pol III inh -4%.
COc1cccc(Cn2c(=O)c(-c3cccs3)nc3cncnc32)c1 was read as BRCT inh green 2%, YjeE inh inactive, Tau fil binding inconclusive, ALOX15 inhib -8%, BRCT PPI red 0% and DNA Pol III inh 3%.
For CC(C)CNc1nc(N)[nH]c(=O)c1NC=O the results were BRCT inh green 0%[15.4 µM], YjeE inh inactive, Tau fil binding 8%[11.4 µM], ALOX15 inhib 5%[11.4 µM], BRCT PPI red 0%[15.4 µM] and DNA Pol III inh 14%[11.4 µM].
For COC(=O)c1c(N)n(-c2cc(OC)cc(OC)c2)c2nc3ccccc3nc12 the results were BRCT inh green 2%, YjeE inh inactive, Tau fil binding 7.9µM*, ALOX15 inhib 10%, BRCT PPI red 1% and DNA Pol III inh -21%.
Screening CC(C)Oc1ccc(C(=O)NCc2ccco2)cc1 returned BRCT inh green 0%, YjeE inh inactive, Tau fil binding 6%, ALOX15 inhib -3%, BRCT PPI red 0% and DNA Pol III inh -2%.
Screening COc1ccc(NC(=O)Nc2ccc(N(C)C)cc2)cc1 returned BRCT inh green 3%, YjeE inh inactive, Tau fil binding 16µM*, ALOX15 inhib -7%, BRCT PPI red 0% and DNA Pol III inh 0%.
For COc1ccc(NC(=O)N(Cc2cc3cc(OC)ccc3[nH]c2=O)CC2CCCO2)cc1 (stereo unspecified) the results were BRCT inh green -5%, YjeE inh inactive, Tau fil binding 9%, ALOX15 inhib 20µM*, BRCT PPI red -1% and DNA Pol III inh inconclusive.
Screening Cn1cc(-c2nc3cncnc3n(Cc3ccc(F)cc3)c2=O)c2ccccc21 returned BRCT inh green 0%, YjeE inh inactive, Tau fil binding 210%, ALOX15 inhib -8%, BRCT PPI red 1% and DNA Pol III inh -7%.
NC1(C(=O)O)CC(C(=O)O)C1 (stereo unspecified) was read as BRCT inh green -1%, YjeE inh inactive, Tau fil binding inconclusive, ALOX15 inhib 20µM*!, BRCT PPI red 0% and DNA Pol III inh -2%.
CO[C@H]1COC(=O)C/C=C\[C@H](C)[C@@H](OC)COC(=O)[C@H](C)COC(=O)C/C=C\[C@@H]1C was read as BRCT inh green 0%[15.4 µM], ALOX15 inhib 5%[11.4 µM] and BRCT PPI red 0%[15.4 µM].
For O=C1[C@H]2[C@H]3[C@H](O)[C@H](O)C/C(=N/OCc4ccccc4)[C@@H]3CC[C@@H]2C(=O)N1c1cccc(Oc2ccccc2)c1 the results were BRCT inh green 1%[15.4 µM], ALOX15 inhib -6%[11.4 µM] and BRCT PPI red 2%[15.4 µM].
Screening S=C(S)O[C@@H]1C[C@@H]2C[C@H]1[C@@H]1CCC[C@H]21 returned BRCT inh green -2%, YjeE inh inactive, Tau fil binding inconclusive, ALOX15 inhib 25µM*!, BRCT PPI red -1% and DNA Pol III inh -8%.
Screening Cc1ccc(NS(=O)(=O)c2cc(C(=O)O)ccc2Cl)cc1C returned BRCT inh green -1%, ALOX15 inhib 2% and BRCT PPI red 1%.
`Cc1noc(C)c1C(=O)N1CCC2(CC1)CN(c1ncccn1)C2` gave BRCT inh green -3%, YjeE inh inactive, Tau fil binding -6%, ALOX15 inhib 0%, BRCT PPI red 0% and DNA Pol III inh 8%.
CCc1cc(C=NC2CCCCC2)c(O)s1 was read as BRCT inh green -4%, YjeE inh inactive, Tau fil binding -3%, ALOX15 inhib 13µM*, BRCT PPI red 0% and DNA Pol III inh -4%.
C[C@H]1[C@H]2CC[C@H]3C4CC=C5C[C@@H](N(C)C)CC[C@]5(C)C4CC[C@]23CN1C (stereo partly specified) was read as BRCT inh green -1%, ALOX15 inhib 5%[25.6 µM] and BRCT PPI red 0%.
Screening Cc1nn(Cc2ccccc2)c(C)c1NC(=O)c1cc2nc(-c3ccco3)cc(C(F)(F)F)n2n1 returned BRCT inh green -1%, YjeE inh inactive, Tau fil binding 16µM*, ALOX15 inhib -12%, BRCT PPI red -2% and DNA Pol III inh -6%.

Source: PubChem
